24 compounds from PubChem BioAssay (NCATS) can be followed below.

Records with an inconclusive call do not appear. Active and inactive are the calls of the source. Calls follow the shape of the dose curve; as a rule, active = well fitted cell-killing curve with a large enough effect; inconclusive = small, poorly fitted or top-dose-only effect, or effect the other way; inactive = no such curve, though single readings can be large or run the other way.

This assay in a line: Cell Viability - LYMP2-005 (AID 967). The following applies: LYMP2-005 lymphoblastoid cell viability; series mostly up to 92.2 µM. From the text:
NIH Chemical Genomics Center [NCGC]
NIH Molecular Libraries Screening Centers Network [MLSCN]
National Institutes of Environmental Health Sciences [NIEHS]
National Toxicology Program [NTP]
We have developed a 1536-well cell-based assay for quantitative high throughput screening (qHTS) against a number of cell lines to determine in vitro cytotoxicity of small molecules. This particular assay uses a human lymphoblastoid cell line (LYMP2-005) purchased from Coriell Institute for Medical Research.
NCGC Assay Protocol Summary:
The CellTiter-Glo luminescent cell viability assay (Promega) is a homogeneous method to measure the number of viable cells in culture. The end point readout of this assay is based on quantitation of intracellular ATP, an indicator of metabolic activity, using the luciferase reaction. Luciferase catalyzes the oxidation of beetle Luciferin to oxyluciferin and light in the presence of ATP. The luminescent signal is proportional to amount of ATP present.
Using the CellTiter-Glo luminescent cell viability assay, the amount of cellular ATP was measured in the lymphoblastoid cell line with complete culture medium following compound treatment for 24 hours. The assay was performed in opaque white Kalypsys 1536-well plates. In the screen, tetraoctylammonium bromide was used as positive control. Library compounds were measured for their ability to cause acute toxicity in the cell line, as reflected by a decrease in intracellular ATP levels, in a concentration-dependent manner. […] AC50 values were determined from concentration-response data modeled with the standard Hill equation.
qHTS protocol for CellTiter Glo lymphoblastoid cellular assay
[Step] [Parameter] [Value] [Description]
1. Reagent; 5 uL; 2500 lymphoblastoid cells/well
2. Time; 5 hr; 37 C incubation
4. Controls; 23 nL; Tetraoctylammonium bromide 6.4pM to 92 uM
5. Time; 24 hr; 37 C incubation
6. Reagent; 5 uL; CellTiter Glo reagent
7. Time; 30 min; Room Temperature
8. Detection; Luminescence; Viewlux plate reader
Keywords: cell viability, cytotoxicity, lymphoblastoid cell line, luminescence, NTPHTS, NTPHTS_NCGC, NIEHS, DSSTox, MLSMR, MLSCN, NIH Roadmap, qHTS, NCGC
As to `CCCCOC(=O)c1ccccc1C(=O)OCc1ccccc1`, the compound was classed as inactive.
The result for `CCOP(=O)(NC(C)C)Oc1ccc(SC)c(C)c1` (centres undefined) reads “inactive”; that for `COc1ccc(C(c2ccc(OC)cc2)C(Cl)(Cl)Cl)cc1`, “inactive”; that for `OCCCBr`, “inactive”.
With `O=C(O)COc1ccccc1` the entry was “inactive”; with `C=CC(=O)NCNC(=O)C=C`, “inactive”; with `O=[N+]([O-])c1c2ccccc2cc2ccccc12`, “inactive”.
With `CCOCCOC(C)=O` the entry was “inactive”; with `C1CCC(NC2CCCCC2)CC1`, “inactive”; with `COC(C)(C)CCCC(C)C/C=C/C(C)=C/C(=O)OC(C)C` (centres undefined), “inactive”.
As to `Cc1cc(O)ccc1Cl`, the compound was classed as inactive.
The result for `Nc1ccc(Cl)cc1` reads “inactive”.
The result for `CCCCCCCCc1ccc(O)cc1` reads “inactive”.
With `c1cc2ccc3cccc4ccc(c1)c2c34` the entry was “inactive”; with `CN(C)NC(=O)CCC(=O)O`, “inactive”; with `Nc1ccc(Cl)cc1N`, “inactive”.
For `Nc1ccc(Sc2ccc(N)cc2)cc1`, the compound was called inactive.
The result for `CCCCC(CC)COC(=O)c1ccccc1C(=O)OCC(CC)CCCC` (centres undefined) reads “inactive”; that for `O=[N+]([O-])c1c(Cl)c(Cl)cc(Cl)c1Cl`, “inactive”.
Consider `O=C(O)C(Cl)Cl`, for which the result was inactive.
With `CN(C)[C@@H]1C(=O)C(C(N)=O)=C(O)[C@@]2(O)C(=O)C3=C(O)c4c(O)cccc4[C@@](C)(O)[C@H]3[C@H](O)[C@@H]12` the entry was “inactive”; with `CC(C)(O)C(=O)Nc1ccc([N+](=O)[O-])c(C(F)(F)F)c1`, “inactive”.
The result for `O=S(=O)(c1ccc(Cl)cc1)c1ccc(Cl)cc1` reads “inactive”; that for `O=[N+]([O-])c1cc([N+](=O)[O-])c2ccccc2c1`, “inactive”.
